# A selection: hits, their analogues and other compounds. The true share with any hit is near 2.4%.
# NOD2 RIPK2 PPI: NOD2-RIPK2 protein interaction inhibition | O43353 | CHO BLA complementation NOD2-RIPK2, CCF4 ratio | inhibition, % at 4.98 µM | actives 0.38% (n = 360,000) | AID 624267; in the data active means inhibition above about 21%;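 further: 0% = vehicle only and 100% = reference blocker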
# HSF1 inhib: HSF1 inhibition | activity change, negative = inhibition, % at 7.5 µM (by protocol) | actives 0.77% (n = 300,000) | AID 2098 | NIH3T3-HGL HSE-luciferase, MG132-induced, luminescence 8 h; hits give low values;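 active means more than half of replicate wells show activity change below -50%, luminescence cut by over half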;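 further: luciferase reports HSF-1 transcriptional activity via heat shock element; 0% = median of DMSO wells and -100% = zero luminescence signal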
# TLR4-MyD88 BLA: blocks binding of human TLR4 to MyD88; O00206+Q99836; HeLa CL3-4 TLR4/MyD88 BLA complementation, FRET ratio; inhibition, % at 8.4 µM; actives 0.18% (n = 200,000); AID 861; in the data active means inhibition above about 25%;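 further: 0% = vehicle and 100% = reference inhibitor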
# HSF1 activator: increases HSF-1 driven luciferase reporter signal; activation, % at 9 µM; AID 504408; NIH3T3-HGL HSF-1 luciferase reporter, MG132, 8 h; 100% = twice DMSO control signal; actives 1.7% (n = 300,000);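 active means mean replicate activation of at least 50% with a set share of replicates each reaching 50%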;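 further: 0% = median of the neutral control wells and 100% = twice that signal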
# TLR9-MyD88 inh: blocks human TLR9 binding to MyD88. CHO BLA complementation TLR9-MyD88, CCF4 FRET ratio. actives 0.21% (n = 340,000). inhibition, % at 4.98 µM. Q9NR96+Q99836;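 active means inhibition above the mean over all tested compounds plus 3 SD, cut at about 21% in these data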;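 further: 0% = DMSO only wells and 100% = clavulanate BLA inhibitor control wells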
# The depositor's hits bear a star; . = no result shown.
SMILES,NOD2 RIPK2 PPI,HSF1 inhib,TLR4-MyD88 BLA,HSF1 activator,TLR9-MyD88 inh
COc1ccc2c(c1)C(C)(Cc1ccc(C(=O)c3ccccc3)cc1)C(=O)N2 (centres undefined),0,.,.,.,.
CCC1(c2ccccc2)NC(=S)N(c2ccc(C)c(C)c2)N1 (centres undefined),-1,21,5,52*,-2
CCN1CCCC1CN(Cc1cc2ccc(C)cc2[nH]c1=O)C(=S)Nc1cccc(OC)c1 (centres undefined),-4,14,-18,60*,3
COc1ccccc1Nc1nc(NCCCN(C)C)nc(N)c1[N+](=O)[O-],-2,-73*,.,-78,-4
CC(=O)c1cc(NC(=O)c2ccccc2)c(=O)oc1C,-4,36,-10,30,-4
CC1CC(C)(C)N(C(=O)NC2CCCCC2)c2ccccc21 (centres undefined),0,11,-8,57*,0
CC1CCN(c2ccc3c(c2)S(=O)(=O)c2cccc(C(=O)NC[C@@H]4CCCO4)c2C3=O)CC1,14,.,.,.,-1
Cc1c(NS(=O)(=O)c2cc(C(=O)OCC(=O)c3ccccc3F)ccc2Cl)c(=O)n(-c2ccccc2)n1C,11,.,.,.,1
O=C(CSc1ncnc2c1nnn2Cc1ccccc1)NC1CCCC1,-4,40,12,58*,-1
O=C(COC(=O)c1n[nH]c(=O)c2ccccc12)Nc1cccc(S(=O)(=O)N2CCOCC2)c1,-12,.,.,.,-2
Cc1ccc(C(=O)c2cc3ccccc3o2)cc1[N+](=O)[O-],-6,34,7,64*,7
Cc1ccc(CSC2=Nc3ccccc3C3=NC(=O)CN23)cc1,2,40,-9,41,2
O=C(c1ccco1)N1CCN(c2ncnc3c(-c4ccccc4)nsc23)CC1,8,27,-4,51*,6
COc1ccc(/C=C/c2nc3ccccc3n2Cc2ccccc2OC)cc1,-9,21,-3,68*,3
Cc1ccc2c(CC(=O)N3CCc4ccccc43)coc2c1,1,76,-3,77*,-2
CC(=O)OCCCNc1cc(Sc2nc3ccccc3s2)c2nonc2c1[N+](=O)[O-],-7,-79*,15,-77,1
COc1ccc2c(c1)C(C)CC(C)(C)N2C(=O)NC1CCCCC1 (centres undefined),4,22,0,17,4
COc1cc(/C=C\C(=O)O)cc(S(=O)(=O)N2CCCCCC2)c1OC,4,-23,.,-8,-6
O=C(c1cc(COc2ccc(F)cc2Cl)on1)N1CCCCCCC1,3,8,.,12,16
CC1CN(Cc2cc(=O)oc3cc(O)c(Cl)cc23)CC(C)O1 (centres undefined),-9,-4,.,12,-21
O=C(NC1CCCCC1)C1CCCN1S(=O)(=O)c1cccc2nsnc12 (centres undefined),-3,8,-3,54*,1
C=CCCCCCCCCc1nc(SCC(C)=O)n[nH]1,-17,-1,.,-14,7
COC1=CC(=O)C[C@@H](C)[C@]12Oc1c(Cl)c(OC)cc(OC)c1C2=O,1,-9,.,-23,-2
Cc1ccc(C(O)CSc2nnc(-c3ccc4ccccc4c3)n2C)cc1 (centres undefined),-6,-5,.,10,1
CC(NC(=O)C1CCN(C(=O)[C@@H]2Cc3ccccc3CN2)CC1)c1ccccc1 (some centres undefined),-17,-1,.,-5,2
SMILES,NOD2 RIPK2 PPI,HSF1 inhib,TLR4-MyD88 BLA,HSF1 activator,TLR9-MyD88 inh
COC(=O)[C@]12CCCCC=C1N(CCc1ccc(OC)c(OC)c1)C(=O)[C@H](CC(=O)N1CCN(C(=O)c3ccco3)CC1)C2,3,.,.,.,.
O=C(N/N=C/c1ccc(O)c(O)c1)c1ccc(-n2cnnn2)cc1,-2,.,.,.,8
Cc1cc(/C(N)=N/OC(=O)c2ccc(Cl)cc2)no1,-4,32,.,64*,.
N#Cc1cnn(-c2ccccc2)c1N,-4,2,-1,4,-3
CCOC(=O)c1ccccc1OC(=O)CS(=O)c1ccccc1[N+](=O)[O-] (centres undefined),-3,27,4,24,2
COc1ccc(NC(=S)Nc2ccc(Oc3ccccc3)cc2)cc1,-3,-65*,-11,-68,-5
CC(C)C(=O)N1CCC(n2nccc2NC(=O)CCOc2ccccc2)CC1,-3,16,.,54*,-8
O=C(Cc1ccc([N+](=O)[O-])cc1)N1N=C(C2CC2)CC1(O)C(F)(F)F (centres undefined),-6,12,-4,68*,-6
